Screening data: PubChem BioAssay, National Center for Advancing Translational Sciences (NCATS)
The list is not random: actives were taken first. Their share in the collection is about 4%.
D1 potentiator: human D1 dopamine receptor positive modulation; P21728; HEK293 TREx D1 cells, calcium flux, dopamine EC20 potentiation; potentiation, % at 10 µM; actives 0.036% (n = 360,000); in the data active = potentiation above about 30%; also: 0% is about no effect
Target sequence (P21728 whole entry, looked up): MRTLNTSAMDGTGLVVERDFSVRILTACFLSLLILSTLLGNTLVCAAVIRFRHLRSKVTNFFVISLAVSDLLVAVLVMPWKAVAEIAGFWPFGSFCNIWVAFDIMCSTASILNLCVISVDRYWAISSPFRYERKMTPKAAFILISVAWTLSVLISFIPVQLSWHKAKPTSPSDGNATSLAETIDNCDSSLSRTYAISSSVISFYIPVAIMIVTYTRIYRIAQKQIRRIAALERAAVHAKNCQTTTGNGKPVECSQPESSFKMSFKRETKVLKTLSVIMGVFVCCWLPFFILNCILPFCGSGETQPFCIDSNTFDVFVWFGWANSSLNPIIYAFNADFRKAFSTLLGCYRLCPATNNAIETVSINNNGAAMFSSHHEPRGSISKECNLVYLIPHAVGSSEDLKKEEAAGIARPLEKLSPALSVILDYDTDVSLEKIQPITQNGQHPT
D1 antagonist: blocks dopamine activation of the human D1 receptor | P21728 | HEK293 TREx D1 cells, calcium flux, dopamine EC80; stronger effect = lower value | activity change, negative = inhibition, % at 10 µM | actives 3.2% (n = 360,000); in the data active = activity change below about -30%; also: % is scaled to controls: 0 for no effect and ±100 for the full control effect
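Tetracycline-induced HEK293 T-REx cells with force-coupled D1 receptor were loaded with a no-wash calcium dye. Compound was added after a 10 s baseline and read kinetically for 180 s; EC80 dopamine was then added and calcium flux followed another 180 s.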
D1 ag: activates the human D1 dopamine receptor; activation, % at 2 µM; HEK293 T-REx D1 cells, calcium flux, agonist mode; AID 504660; P21728; actives 1% (n = 360,000); also: 0% is about no effect
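Inducible HEK293 T-REx D1 cells, force-coupled to calcium signalling, were plated at 4000 cells/well with tetracycline and held overnight at 30 C. After no-wash calcium dye loading, compound-evoked calcium rise over 180 s flagged agonists.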
TRHR PAM: allosteric enhancers of human TRH receptor | P34981 | TRHR cells, fluo-8 calcium fluorescence, EC20 TRH enhancement | actives 0.66% (n = 360,000) | enhancement, % at 2 µM; in the data active = enhancement above about 30%; also: 0% is about no effect
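TRHR-expressing cells loaded with fluo-8 calcium dye were read kinetically (ex 480/em 530) during compound addition, then stimulated with an EC20 of TRH (10 nM final). Enhancement of the Gq-mediated intracellular calcium response was scored.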
TRHR agonist: activates the human TRH receptor; P34981; TRHR cells, calcium flux fluo-8, FDSS agonist mode; activation, % at 2 µM; actives 0.18% (n = 360,000); AID 493084; also: 0% is about no effect
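Read-out: compound-evoked intracellular calcium rise in TRHR cells, fluo-8 dye, kinetic FDSS fluorescence at 1 s/cycle following a 10-cycle baseline. Cells cultured overnight before dye loading (30 min–1.5 h, RT).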
Glioma ERSR ind: inducers of ER stress response in human glioma cells. U87-MG GRP78 promoter luciferase reporter, 16 h. Potency, µM, for the others: at the top dose activation, usual class: activators. actives 0.02% (n = 420,000); active = well fitted activation curve with a large enough effect; also: potency is read from the fitted curve at half-maximal effect; series mostly up to about 76 µM; % of control where 0% means no effect; nearly all actives have a fitted effect of over 35% in size
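Stably transfected U87-MG glioma cells carrying a GRP78-based luciferase sensor; 16 h compound incubation. Luminescence end-point read 10 min after Bright-Glo addition at room temperature.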
An asterisk follows results filed as active; ! = not confirmed by another sample. Rule as the data show it, unless noted: active = activation above about 30%; inactive = the rest.

How did CC(C)(C)n1nc2c(c1NC(=O)Cc1ccc(F)cc1)CSC2 do in these assays?
D1 antagonist: 14; D1 ag: 5; TRHR PAM: -6; TRHR agonist: 0; Glioma ERSR ind: 3%

How did CC(C)c1ccc(/C=C2\Oc3c(ccc(O)c3CN3CCN(C)CC3)C2=O)cc1 do in these assays?
D1 potentiator: 0; D1 antagonist: -9; D1 ag: 68*; TRHR PAM: 9; TRHR agonist: 12; Glioma ERSR ind: -4%

Results for COc1cccc(NC(=O)CSc2nc3n[nH]c(C)c3c(=N)n2-c2cccc(OC)c2)c1 ?
D1 potentiator: -9; D1 antagonist: -31*; D1 ag: 2; TRHR PAM: 2; TRHR agonist: 0; Glioma ERSR ind: -3%

How did Cc1ccc(NC(=O)c2ccc(S(=O)(=O)N3CCOCC3)cc2)cc1 do in these assays?
D1 potentiator: -8; D1 antagonist: -3; D1 ag: 1; TRHR PAM: -2; TRHR agonist: 0; Glioma ERSR ind: 7%

Results for C[C@@]12C=Cc3occc3[C@H]1CC[C@@]13C[C@@H](CC[C@H]12)[C@@](O)(CO)C3 ?
Glioma ERSR ind: 0%

How did Cn1nnnc1SCCCNCc1cccc(OCc2ccc(F)cc2)c1 do in these assays?
D1 potentiator: 5; D1 antagonist: -31*; D1 ag: 150*; TRHR PAM: 5; TRHR agonist: 0; Glioma ERSR ind: 0%

How did O=C(Nc1ccc(F)cc1)C1CCC(N2C(=O)c3ccccc3C2=O)CC1 (configuration not stated) do in these assays?
D1 potentiator: 0; D1 antagonist: -30*; D1 ag: 7; TRHR PAM: -1; TRHR agonist: 1; Glioma ERSR ind: -3%

How did CCCCCCC1=Cc2cc(OC)c(OC)cc2C(C(C(C)=O)C(=O)OCC)O1 (configuration not stated) do in these assays?
Glioma ERSR ind: -4%

What do the screens show for `Cc1csc2c(N3CCN(C(=S)Nc4ccc(F)cc4F)CC3)ncnc12`?
D1 potentiator: -7; D1 antagonist: -42*; D1 ag: 40*; TRHR PAM: 4; TRHR agonist: 1; Glioma ERSR ind: -4%

Results for CSCc1ccc(C(=O)NCCSc2ccc(Br)cc2)cc1 ?
D1 potentiator: -12; D1 antagonist: -37*; D1 ag: 5; TRHR PAM: -3; TRHR agonist: -1; Glioma ERSR ind: 4%

Results for Cc1ccc(/C=C/C(=O)Nc2cc(S(=O)(=O)N3CCOCC3)ccc2N2CCOCC2)cc1 ?
D1 antagonist: 5; D1 ag: 8; TRHR PAM: 1; TRHR agonist: 0; Glioma ERSR ind: -3%

What do the screens show for `O=C(CN1C(=O)c2ccccc2S1(=O)=O)Nc1ccc(S(=O)(=O)Nc2ncccn2)cc1`?
D1 potentiator: 3; D1 antagonist: 0; D1 ag: -1; TRHR PAM: -2; TRHR agonist: 0; Glioma ERSR ind: -4%

How did CCNC(=S)NNC(=O)c1cc(-c2cc(C)ccc2C)nc2ccccc12 do in these assays?
D1 potentiator: -3; D1 antagonist: -31*; D1 ag: 2; TRHR PAM: 10; TRHR agonist: -1; Glioma ERSR ind: -3%

Results for CCN1CCN(c2ccc(S(=O)(=O)N3CCCCC3)cc2NC(=O)/C=C/c2cc(OC)ccc2OC)CC1 ?
D1 potentiator: -10; D1 antagonist: 2; D1 ag: 4; TRHR PAM: 30*; TRHR agonist: 1; Glioma ERSR ind: -4%

How did CCn1cc(C(=O)O)c(=O)c2cc(F)c(N3CCNCC3)cc21 do in these assays?
D1 potentiator: -5; D1 antagonist: -48*; D1 ag: -1; TRHR PAM: 6; TRHR agonist: -1; Glioma ERSR ind: -3%

How did C=CCn1c(=O)/c(=C/c2ccc(O)cc2)s/c1=C(/C#N)c1nnc2n1CCCCC2 do in these assays?
D1 potentiator: 1; D1 antagonist: -1; D1 ag: 50*; TRHR PAM: -6; TRHR agonist: 30*; Glioma ERSR ind: -4%

What do the screens show for `O=C(CNS(=O)(=O)c1ccccc1)OCC(=O)c1ccc(F)cc1`?
D1 potentiator: -2; D1 antagonist: 4; D1 ag: 2; TRHR PAM: 1; TRHR agonist: -1; Glioma ERSR ind: -4%

What do the screens show for `O=C(NCCNC(=O)c1ccccc1O)c1ccccc1O`?
D1 potentiator: -1; D1 antagonist: -3; D1 ag: 2; TRHR PAM: 0; TRHR agonist: 1; Glioma ERSR ind: 1%

How did C[C@H](NC(=O)c1nc[nH]c1C(=O)N1CCN(c2ccccc2)CC1)c1ccccc1 do in these assays?
D1 potentiator: -3; D1 antagonist: 22; D1 ag: 1; TRHR PAM: -3; TRHR agonist: 3; Glioma ERSR ind: -5%
